Some test systems named below: RPMI-8226 leukemia; OVCAR-8 ovarian; OVCAR-5 ovarian; OVCAR-4 ovarian; SK-OV-3 ovarian; IGROV1 ovarian; OVCAR-3 ovarian; HS 578T breast; NCI/ADR-RES ovarian; BT-549 breast; MDA-MB-435 melanoma; SW-620 colon; MCF7 breast; HCT-116 colon; HCC-2998 colon; KM12 colon; T-47D breast.
Common to all, as to experiment: NCI-60 one-dose screen, 48 h (100 = growth as untreated, 0 = no growth, -100 = all killed)
What all share (conditions): 10 µM

Compounds without any hit were thinned out: in the full panel of roughly 83,000, 20% have a hit.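 Plates (96-well) were seeded with cells, treated with compound at one concentration, and incubated for 48 hours before percent growth was determined.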 Unmarked numbers belong to inactive results. Active and inactive are the calls of the source. Rule for the calls: active = growth percent below 10; inactive = the rest.

As for `Nc1c(C(=O)Nc2cccc3ccccc23)sc2nc3c(cc12)C(=O)CCC3`, the growth in the assay with RPMI-8226 leukemia is 15.7%; in the assay with OVCAR-8 ovarian, 21%; in the assay with OVCAR-5 ovarian, 40.3%; in the assay on OVCAR-4 ovarian, 47.7%; with SK-OV-3 ovarian, 5.64% (active); with IGROV1 ovarian, 23.7%. Besides, the growth with OVCAR-3 ovarian was -26.7% (active); with HS 578T breast, 14.2%; in the assay on NCI/ADR-RES ovarian, 2.15% (active); with BT-549 breast, 57%; in the assay on MDA-MB-435 melanoma, -37.3% (active); with SW-620 colon, 21.3%. Moreover, the growth with MCF7 breast was 13.6%; in the assay on HCT-116 colon, 17.5%; with HCC-2998 colon, 11.9%; in the assay on KM12 colon, 25.9%.

With `N#Cc1ncc(Br)c(NC2CCCCCC2)n1`, the growth in the assay with RPMI-8226 leukemia is 93.4%; in the assay on OVCAR-8 ovarian, 89.8%; with OVCAR-5 ovarian, 99.9%; in the assay with OVCAR-4 ovarian, 91.3%; in the assay on SK-OV-3 ovarian, 99.1%; in the assay on IGROV1 ovarian it was 104%. Moreover, the growth is 119% with OVCAR-3 ovarian; 107% in the assay with HS 578T breast; 106% in the assay on NCI/ADR-RES ovarian; 98.4% in the assay with BT-549 breast; 103% with MDA-MB-435 melanoma; 113% with SW-620 colon. For the same compound, the growth in the assay with MCF7 breast is 92.1%; with HCT-116 colon, 104%; in the assay with HCC-2998 colon, 111%; with KM12 colon, 113%.

Turning to `CCCCCCCCCCCCCCCCCC(=O)OCCCCCCC`, the growth with RPMI-8226 leukemia was 96.8%; in the assay on OVCAR-8 ovarian it was 102%; in the assay with OVCAR-5 ovarian, 106%; in the assay on OVCAR-4 ovarian, 110%; in the assay on SK-OV-3 ovarian it was 105%; in the assay on IGROV1 ovarian, 111%. Besides, the growth in the assay with OVCAR-3 ovarian was 101%; with HS 578T breast, 109%; in the assay on T-47D breast, 99.6%; in the assay with BT-549 breast, 110%; in the assay on MDA-MB-435 melanoma, 94.6%; in the assay with SW-620 colon it was 97.5%. Moreover, the growth was 107% in the assay with MCF7 breast, 118% in the assay with HCT-116 colon, 102% with HCC-2998 colon and 97.6% with KM12 colon.

On to `COc1cc2nc(Nc3cccc(NC(C)=O)c3)nc(N)c2cc1OC`, for which the growth in the assay on RPMI-8226 leukemia is 55.7%; in the assay on OVCAR-8 ovarian, 99%; with OVCAR-5 ovarian it was 117%; in the assay on OVCAR-4 ovarian, 107%; in the assay on SK-OV-3 ovarian, 118%; in the assay with IGROV1 ovarian it was 26.8%. Further, the growth is 111% with OVCAR-3 ovarian; 95.7% in the assay on HS 578T breast; 149% with NCI/ADR-RES ovarian; 118% with BT-549 breast; 123% with MDA-MB-435 melanoma; 95.9% in the assay with SW-620 colon. Further, the growth with MCF7 breast is 99.5%; in the assay with HCT-116 colon, 95.9%; in the assay with HCC-2998 colon, 113%; in the assay with KM12 colon it was 89.5%.

For the compound `CN(C)c1ccc(Cc2ccc(N(C)C)cc2Cl)c(Cl)c1`, the growth in the assay with RPMI-8226 leukemia is 81.1%; with OVCAR-8 ovarian, 101%; in the assay with OVCAR-5 ovarian it was 99.6%; in the assay on OVCAR-4 ovarian, 78.6%; with SK-OV-3 ovarian it was 103%; in the assay on IGROV1 ovarian it was 90.7%. Further, the growth in the assay with OVCAR-3 ovarian is 94.9%; with NCI/ADR-RES ovarian it was 101%; in the assay on T-47D breast it was 87.1%; with BT-549 breast, 136%; in the assay with MDA-MB-435 melanoma it was 109%; in the assay on SW-620 colon, 91.2%. The growth in the assay with MCF7 breast was 111%; in the assay on HCT-116 colon it was 95.4%; in the assay with HCC-2998 colon it was 96.8%; in the assay on KM12 colon, 90.4%.

In the case of `Clc1ccc(-c2cn(-c3ccccc3)c(-c3ccccc3)n2)c(Cl)c1`, the growth is 16% in the assay on RPMI-8226 leukemia; 9.55% (active) in the assay with OVCAR-8 ovarian; 16.4% with OVCAR-5 ovarian; -100% (active) in the assay on OVCAR-4 ovarian; 25.1% in the assay with SK-OV-3 ovarian; -26.3% (active) in the assay on IGROV1 ovarian. In addition, the growth in the assay on OVCAR-3 ovarian was -84% (active); in the assay on HS 578T breast, -20.3% (active); with NCI/ADR-RES ovarian, 13.6%; with BT-549 breast it was -12.7% (active); with MDA-MB-435 melanoma it was -37.2% (active); in the assay on SW-620 colon it was -100% (active). Besides, the growth in the assay with MCF7 breast is 5.1% (active); in the assay on HCT-116 colon, -100% (active); in the assay with HCC-2998 colon it was 13.7%; in the assay with KM12 colon, -88% (active).

`COc1ccc2c(c1)O/C(=C\c1ncc([N+](=O)[O-])n1C)C2=O`: the growth with RPMI-8226 leukemia is -1.22% (active); in the assay on OVCAR-8 ovarian, -20.8% (active); in the assay with OVCAR-5 ovarian, -14.7% (active); with OVCAR-4 ovarian it was -11.6% (active); with SK-OV-3 ovarian, -15.9% (active); in the assay on IGROV1 ovarian, -25% (active). The growth in the assay on OVCAR-3 ovarian was -24.8% (active); with HS 578T breast, -21.1% (active); in the assay with NCI/ADR-RES ovarian it was 1.07% (active); in the assay with BT-549 breast, -36.8% (active); with MDA-MB-435 melanoma, -78.1% (active); in the assay on SW-620 colon, -20.8% (active). The growth is 1.94% (active) with MCF7 breast, 0.959% (active) in the assay with HCT-116 colon, -58.8% (active) in the assay with HCC-2998 colon and -37.7% (active) with KM12 colon.

For `CC(C)(C)NC/C(=C\c1ccccc1)C(=O)c1ccccc1`, the growth with RPMI-8226 leukemia is -0.943% (active); with OVCAR-8 ovarian it was -29.1% (active); in the assay on OVCAR-5 ovarian, -42.7% (active); in the assay with OVCAR-4 ovarian, 30.7%; in the assay on SK-OV-3 ovarian, 57.9%; in the assay with IGROV1 ovarian, 0.595% (active). The growth was -43.1% (active) in the assay with OVCAR-3 ovarian; 38.2% in the assay on HS 578T breast; -30.7% (active) in the assay with NCI/ADR-RES ovarian; 15.8% in the assay with BT-549 breast; 4.28% (active) in the assay on MDA-MB-435 melanoma; -30.6% (active) with SW-620 colon. For the same compound, the growth in the assay with MCF7 breast was 7.56% (active); in the assay on HCT-116 colon, -95.3% (active); with HCC-2998 colon it was -78.6% (active); with KM12 colon, 14%.

Consider `O=C(CCCCC[P+](c1ccccc1)(c1ccccc1)c1ccccc1)NC(COC(=O)C(Cl)Cl)(COC(=O)C(Cl)Cl)COC(=O)C(Cl)Cl`, for which the growth in the assay on RPMI-8226 leukemia was 83.3%; in the assay on OVCAR-8 ovarian, 95%; in the assay with OVCAR-5 ovarian it was 98.6%; in the assay with OVCAR-4 ovarian, 100%; in the assay with SK-OV-3 ovarian, 94.3%; in the assay on IGROV1 ovarian, 100%. Moreover, the growth in the assay on OVCAR-3 ovarian is 103%; in the assay with HS 578T breast, 110%; in the assay on NCI/ADR-RES ovarian it was 114%; in the assay on MDA-MB-435 melanoma, 102%; in the assay with SW-620 colon, 107%; in the assay on MCF7 breast, 95.2%. Also, the growth in the assay on HCT-116 colon is 100%; in the assay on HCC-2998 colon, 109%; in the assay with KM12 colon it was 107%.
